About 410 targets per protein were measured; listed, in parts, are those with the strongest signals and a random draw of the rest.
Key:
Assay in all cases: glycan array binding signal (z-score within array); higher = stronger binding
Settings in all cases: glycan notation: IUPAC condensed, linker removed
[1] = target: Gal(b1-4)GlcNAc(b1-3)[Fuc(a1-3)GlcNAc(b1-6)]Gal(b1-4)Glc
How it was run: (§1)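 Glycan array data were curated from 3228 arrays in the Consortium for Functional Glycomics database and kept only where the protein sequence was available. Glycan names were converted to IUPAC-condensed notation, and columns mapping to the same glycan were averaged. The binding signal is a within-array Z-score, averaged across arrays of the same protein sequence at different concentrations or buffers and across linkers. Negative Z-scores can be read as non-binding.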

[2] = target: Gal(b1-4)GlcNAc(b1-6)Gal(b1-4)GlcNAc
How it was run: as §1

Gal3S(b1-4)Glc = target: Gal3S(b1-4)Glc
How it was run: as §1

[3] = target: Gal3S(b1-4)[Fuc(a1-3)]GlcNAc6S
How it was run: as §1

Gal3S6S(b1-4)GlcNAc6S = target: Gal3S6S(b1-4)GlcNAc6S
How it was run: as §1

Gal6S(b1-3)GlcNAc6S = target: Gal6S(b1-3)GlcNAc6S
How it was run: as §1

GalNAc(b1-3)Gal = target: GalNAc(b1-3)Gal
How it was run: as §1

GalNAc(b1-4)GlcNAc = target: GalNAc(b1-4)GlcNAc
How it was run: as §1

Glc(a1-6)Glc(a1-6)Glc = target: Glc(a1-6)Glc(a1-6)Glc
How it was run: as §1

[4] = target: GlcNAc(b1-2)[GlcNAc(b1-4)]Man(a1-3)[GlcNAc(b1-4)][GlcNAc(b1-2)[GlcNAc(b1-6)]Man(a1-6)]Man(b1-4)GlcNAc(b1-4)[Fuc(a1-6)]GlcNAc
How it was run: as §1

[5] = target: GlcNAc(b1-2)[GlcNAc(b1-6)]Man(a1-6)[GlcNAc(b1-2)Man(a1-3)]Man(b1-4)GlcNAc(b1-4)[Fuc(a1-6)]GlcNAc
How it was run: as §1

GlcNAc(b1-3)Fuc = target: GlcNAc(b1-3)Fuc
How it was run: as §1

[6] = target: GlcNAc(b1-3)Gal(b1-4)GlcNAc(b1-3)Gal(b1-4)GlcNAc(b1-2)[GlcNAc(b1-3)Gal(b1-4)GlcNAc(b1-3)Gal(b1-4)GlcNAc(b1-6)]Man(a1-6)[GlcNAc(b1-3)Gal(b1-4)GlcNAc(b1-3)Gal(b1-4)GlcNAc(b1-2)Man(a1-3)]Man(b1-4)GlcNAc(b1-4)[Fuc(a1-6)]GlcNAc
How it was run: as §1

[7] = target: GlcNAc(b1-3)Gal(b1-4)GlcNAc(b1-3)Gal(b1-4)GlcNAc(b1-3)Gal(b1-4)GlcNAc(b1-3)Gal(b1-4)GlcNAc(b1-2)Man(a1-3)[GlcNAc(b1-3)Gal(b1-4)GlcNAc(b1-3)Gal(b1-4)GlcNAc(b1-3)Gal(b1-4)GlcNAc(b1-3)Gal(b1-4)GlcNAc(b1-2)Man(a1-6)]Man(b1-4)GlcNAc(b1-4)GlcNAc
How it was run: as §1

[8] = target: Man(a1-2)Man(a1-6)[Man(a1-3)]Man(a1-6)[Man(a1-2)Man(a1-2)Man(a1-3)]Man
How it was run: as §1

[9] = target: Man(a1-3)[Man(a1-6)]Man(a1-6)[Man(a1-3)]Man(b1-4)GlcNAc(b1-4)GlcNAc
How it was run: as §1

Man(a1-6)Man = target: Man(a1-6)Man
How it was run: as §1

[10] = target: Neu5Ac(a2-3)Gal(b1-3)GlcNAc(b1-6)GalNAc
How it was run: as §1

[11] = target: Neu5Ac(a2-3)Gal(b1-3)[Fuc(a1-4)]GlcNAc
How it was run: as §1

[12] = target: Neu5Ac(a2-3)GalNAc(b1-4)GlcNAc
How it was run: as §1

[13] = target: Neu5Ac(a2-3)[GalNAc(b1-4)]Gal(b1-4)GlcNAc(b1-3)GalNAc
How it was run: as §1

[14] = target: Neu5Ac(a2-6)Gal(b1-4)GlcNAc(b1-2)Man
How it was run: as §1

[15] = target: Neu5Ac(a2-6)Gal(b1-4)GlcNAc(b1-2)Man(a1-3)Man(b1-4)GlcNAc(b1-4)GlcNAc
How it was run: as §1

[16] = target: Neu5Ac(a2-6)Gal(b1-4)GlcNAc(b1-2)Man(a1-6)[GlcNAc(b1-2)Man(a1-3)]Man(b1-4)GlcNAc(b1-4)GlcNAc
How it was run: as §1

[17] = target: Neu5Ac(a2-6)Gal(b1-4)GlcNAc(b1-2)Man(a1-6)[Man(a1-3)]Man(b1-4)GlcNAc(b1-4)GlcNAc
How it was run: as §1

[18] = target: Neu5Ac(a2-6)Gal(b1-4)GlcNAc(b1-3)GalNAc
How it was run: as §1

[19] = target: Neu5Ac(a2-6)GlcNAc(b1-4)GlcNAc(b1-4)GlcNAc
How it was run: as §1

B1: FimA-N3 (Actinomyces oris) (protein)
chain: MHHHHHHSSGVDLGTENLYFQSNAGLQGAQFQLYKAKNAYANTCSNEKEGAPIAINGQTTLTTDAQGAIDIKGLFISDSIDGADRDNQVNAMERCYVLVETKAPAGYVLPAGNGAATPVKVKAGEETTDN
glycan array binding signal (z-score) [1]: -0.038 | glycan array binding signal (z-score) [2]: -0.237 | glycan array binding signal (z-score) (Gal3S(b1-4)Glc): 0.681 | glycan array binding signal (z-score) [3]: 4.34 | glycan array binding signal (z-score) (Gal3S6S(b1-4)GlcNAc6S): -0.339 | glycan array binding signal (z-score) (Gal6S(b1-3)GlcNAc6S): -0.446 | glycan array binding signal (z-score) (GalNAc(b1-3)Gal): 2.63 | glycan array binding signal (z-score) (GalNAc(b1-4)GlcNAc): -0.022 | glycan array binding signal (z-score) (Glc(a1-6)Glc(a1-6)Glc): -0.527 | glycan array binding signal (z-score) [4]: -0.394 | glycan array binding signal (z-score) [5]: -0.252 | glycan array binding signal (z-score) (GlcNAc(b1-3)Fuc): 3.03 | glycan array binding signal (z-score) [6]: 0.202 | glycan array binding signal (z-score) [7]: -0.047 | glycan array binding signal (z-score) [8]: -0.315 | glycan array binding signal (z-score) [9]: -0.253 | glycan array binding signal (z-score) (Man(a1-6)Man): 3.05 | glycan array binding signal (z-score) [10]: 0.038 | glycan array binding signal (z-score) [11]: 15.7 | glycan array binding signal (z-score) [12]: -0.492 | glycan array binding signal (z-score) [13]: -0.212 | glycan array binding signal (z-score) [14]: -0.531 | glycan array binding signal (z-score) [15]: -0.045 | glycan array binding signal (z-score) [16]: 0.223 | glycan array binding signal (z-score) [17]: 0.03 | glycan array binding signal (z-score) [18]: -0.16 | glycan array binding signal (z-score) [19]: 2.65
